Bioassay records (PubChem)
Shown is part of a subset that was picked to be rich in hits.
MARV entry inh = qHTS for inhibitors of binding or entry into cells for Marburg Virus; Marburg virus pseudotyped entry inhibition, cell reporter; Potency, µM (top dose mostly 37.8 µM), for inactives: top-dose activity change, negative = inhibition, usual class: inhibitors; actives 1.8% (n = 300,000); AID 540276, 2011; calls by dose curve; tested in HEK293 cells; note: potency is the fitted concentration of half-maximal effect; % is set by controls: 0 for no effect and ±100 for the full control effect
VACV Venus inh = qHTS for Stage-Specific Inhibitors of Vaccinia Orthopoxvirus: Venus Reporter Primary qHTS. Vaccinia virus Venus reporter expression, fluorescence. Potency, µM (series often up to 36.5 µM), inactives show at the top dose activity change, negative = inhibition, most hits filed as inhibitors. actives 0.46% (n = 330,000). AID 720580, 2013; calls by dose curve; tested in A549 cells; note: potency is the fitted concentration of half-maximal effect; % is set by controls: 0 for no effect and ±100 for the full control effect; nearly all actives have a fitted effect of over 30% in size
CHX counter = Cycloheximide Counterscreen for Small Molecule Inhibitors of Shiga Toxin; max response, %; AID 2314, 2010; cell reporter, cycloheximide protein synthesis inhibition counterscreen; actives 12% (n = 300,000); in the data active = max response mostly above about 13%, no sharp cut-off; inactive = mostly below about 14%; note: read at 38.3 µM for the half of the compounds with a filed dose; 0% is about no effect
LASV entry inh = qHTS for Inhibitors of binding or entry into cells for Lassa Virus; Lassa virus pseudotype entry inhibition, cell reporter; Potency, µM (series often up to 37.9 µM), without a hit: top-dose activity change, negative = inhibition, hits mostly inhibitors; actives 1.2% (n = 300,000); AID 540256, 2011; calls by dose curve; tested in HEK293 cells; note: potency is the fitted concentration of half-maximal effect; % is set by controls: 0 for no effect and ±100 for the full control effect; nearly all actives have a fitted effect of over 50% in size
Shiga inhibitor = A qHTS for Small Molecule Inhibitors of Shiga Toxin. Vero cells, Shiga toxin protein synthesis inhibition reporter. inhibition, % at 38.7 µM. actives 9.2% (n = 290,000); in the data active = inhibition mostly above about 28%, no sharp cut-off; inactive = mostly below about 43%; note: 0% is about no effect
VACV mCherry inh = qHTS for Stage-Specific Inhibitors of Vaccinia Orthopoxvirus: mCherry Reporter Primary qHTS. Vaccinia virus mCherry reporter infection, fluorescence. actives 0.63% (n = 310,000). Potency, µM (doses to about 36.5 µM), for the others: top-dose activity change, negative = inhibition, hits mostly inhibitors; calls by dose curve; tested in A549 cells; note: potency is the fitted concentration of half-maximal effect; % is set by controls: 0 for no effect and ±100 for the full control effect; nearly all actives have a fitted effect of over 35% in size
* marks the source's active call; other numbers are inactive results; i = inactive; ? = inconclusive; nt = no result shown; [ ] = remark or other dose.

SMILES | MARV entry inh | VACV Venus inh | CHX counter | LASV entry inh | Shiga inhibitor | VACV mCherry inh
Cc1ccc(C(=O)CN2C(=O)C(C)Oc3ccccc32)cc1 (stereo not given) | nt | nt | 33.2* | nt | 38.8 | nt
Cc1nnsc1S(=O)c1ccc(F)cc1 (stereo not given) | nt | nt | -2.0 | nt | -9.3 | nt
Cc1cc(C)c(S(=O)(=O)Nc2ccc(-c3cn4ccccc4n3)cc2)c(C)c1 | ? | -26.1% | 15.3 | -2.4% | 15.3 | nt
O=S(=O)(Nc1nc2ccccc2nc1N1CCc2ccccc2C1)c1ccc(Cl)cc1 | ? | -15.4% | 71.4* | ? | 25.4* | -8.4%
CC1Oc2ccccc2N(CC(=O)c2ccccc2)C1=O (stereo not given) | 13.0% | nt | 23.4* | ? | 27.1 | nt
Cc1nn(-c2ccc(N3CCCCC3)nn2)c(C)c1CCC(=O)Nc1ccccc1F | nt | -16.5%[7.34 µM] | 21.8* | nt | 62.8* | -0.5%[7.34 µM]
O=C(Nc1ccc(S(=O)(=O)Nc2nccs2)cc1)c1ccc(=O)[nH]c1 | 27.9%[46.1 µM] | -2.1% | -3.4 | 23.4% | -10.2 | -9.9%
COc1ccccc1CNCC(O)Cn1c2ccccc2c2ccccc21 (stereo not given) | 8.2µM* | nt | -10.9 | 16.4µM* | -26.9 | nt
COc1ccc(-c2cn3nc(N4CCCC(C(=O)NCc5ccccc5C)C4)sc3n2)cc1 (stereo not given) | nt | -28.0% | nt | -0.6%[46.1 µM] | nt | -23.0%
CCCN1C(=O)c2ccccc2NC1c1ccc(OC)c(COc2cccc(C)c2C)c1 (stereo not given) | nt | -2.7% | nt | nt | nt | 30.6%
Cc1onc(-c2c(F)cccc2Cl)c1C(=O)NCc1ccco1 | 9.3% | -4.9% | 2.3 | 6.8% | 9.1 | nt
O=C(Nc1ccc(Cl)cn1)c1ccc2[nH]c(=O)c(=O)[nH]c2c1 | nt | nt | 11.9* | nt | 27.0 | nt
CCCC(NS(=O)(=O)c1ccc(-c2ccc(=O)[nH]n2)s1)c1cccs1 (stereo not given) | ? | -16.5% | 23.5* | ? | 23.3* | -2.1%
COc1cc(OC)c2c(C)cc(=O)oc2c1C(CCN1CCCC(C)C1)c1ccc(N(C)C)cc1 (stereo not given) | nt | nt | -4.8 | nt | 4.6 | nt
O=C(O)C1CCCCC1SC1=C([S+](=O)([O-])NC2CCCCC2)CCCC1 (stereo not given) | 9.0%[14.2 µM] | nt | nt | nt | nt | nt
O=C(Cn1c(=O)[nH]c2ccccc2c1=O)Nc1ccc2c(c1)OCO2 | nt | nt | 10.2 | nt | 21.4 | nt
O=C(NC(C(=O)c1ccccc1)N1CCOCC1)c1cccs1 (stereo not given) | 14.7% | -5.7% | 22.2* | ? | 33.0* | -9.1%
COc1ccccc1CNCC(=O)Nc1cc(S(=O)(=O)N2CCCCC2)ccc1C | -29.3% | -20.6% | nt | ? | nt | -22.3%
CC(NC(=O)C(=O)N1CCOCC1)C(c1cccs1)N1CCN(c2ccccc2)CC1 (stereo not given) | -2.5%[46.1 µM] | -16.9% | -2.5 | -3.0%[46.1 µM] | -9.7 | ?
COc1ccc(NC(=O)Cn2c(=O)n(Cc3nc(-c4ccccc4)no3)c(=O)c3cc4c(cc32)OCO4)c(OC)c1 | nt | -9.3% | nt | ? | nt | -18.1%
C/C(=N\NC(=O)c1c(Cl)cnn1C)c1cccc(NC(=O)c2ccc(C)cc2)c1 | nt | nt | 20.8* | nt | 109.1* | nt
Cc1ccc(C(=O)N/N=C2\CC3CC=CC23)c(C)c1 (stereo not given) | 18.9% | nt | 62.6* | 17.4% | 132.7* | nt
CC1CN(S(=O)(=O)c2cccc(-c3cn4ccccc4n3)c2)CC(C)O1 (stereo not given) | ? | -25.4% | 19.1 | ? | -20.7 | ?
O=C(NCCc1ccncc1)c1cnn(-c2ncc3c(n2)-c2ccccc2CCC3)c1C1CC1 | nt | -10.7% | nt | nt | nt | -3.7%
c1ccc(-n2nnc(-c3cccnc3)n2)cc1 | nt | -21.4% | 41.3* | nt | 43.8* | i
SMILES | MARV entry inh | VACV Venus inh | CHX counter | LASV entry inh | Shiga inhibitor | VACV mCherry inh
COC(=O)c1sc(NC(=O)c2ccc(C)o2)nc1C | ? | -26.1% | 46.6* | -20.4% | 147.3* | -15.3%
COc1ccc2sc(-c3ccc(S(C)(=O)=O)cc3)c(C#CCO)c2c1 | nt | ? | nt | nt | nt | 10µM*
CS(=O)(=O)N1CCC(C(=O)Nc2ccc(OCc3ccccc3)cc2)CC1 | -1.3% | -10.3% | -0.1 | -4.8% | 23.3 | -11.5%
CSc1cccc(NC(=O)CN(C)S(=O)(=O)c2ccccc2)c1 | 13.5% | -13.1% | 17.9* | 3.7% | 18.2 | i
O=C(Cc1cn2ccsc2n1)NCc1ccccc1 | -0.1% | -8.0% | 10.9 | 7.1% | 7.3 | i
CN(C)CCCN(C(=O)c1ccc([N+](=O)[O-])o1)c1nc2cc3c(cc2s1)OCO3 | nt | nt | 55.0* | nt | 59.6* | nt
O=C(COc1ccc2cc(Br)ccc2c1Br)N1CCOCC1 | ? | -28.9% | 28.6* | ? | 29.9* | ?
CC1(c2ccc([N+](=O)[O-])cc2)Nc2ccccc2S1 (stereo not given) | 18.0%[46.1 µM] | -11.9% | 33.3* | -2.8%[46.1 µM] | 65.0* | ?
O=C(Nc1ccc(Cl)cc1Cl)Nn1cnnc1 | nt | nt | -3.1 | nt | -3.8 | nt
COC(=O)CNc1c(-c2ccccn2)nc2ccc(Br)cn12 | 29.0% | nt | 36.1* | 5.8% | 48.5* | nt
C/C(=N\O)c1ccc2c3c([nH]c2c1)CCCC3 | -2.1% | -25.5% | 65.2* | 12.3% | 19.9* | nt
Cc1cc(/C=C(\C#N)C(=O)NCc2cccs2)c(C)n1-c1ccccc1F | -29.7% | ? | 52.1* | ? | 80.0* | -13.0%
COc1ccc(C(=O)C2CCCN(Cc3ccccn3)C2)c(OC)c1 (stereo not given) | nt | nt | 3.4 | nt | -16.5 | nt
COc1ccc(CNC(=O)CSc2nc3cccnc3s2)cc1 | nt | nt | 15.0* | nt | 17.5 | nt
O=C(Cc1ccccc1)NC1CC(=O)N(c2ccccc2)C1 (stereo not given) | nt | -10.6%[7.34 µM] | nt | 17.9%[46.1 µM] | nt | -4.2%[7.34 µM]
N#Cc1ccc(S(=O)(=O)N2CCCCC2c2cc(C(=O)Nc3cccc4c3CCCC4)no2)cc1 (stereo not given) | nt | -15.9% | nt | nt | nt | i
O=C1CCCC2=C1[C@H]1O[C@](CCCCN3C(=O)c4ccccc4C3=O)(Cc3ccccc31)O2 | -1.7%[14.2 µM] | nt | nt | nt | nt | nt
Cc1ccc(S(=O)(=O)N2CCCN(C(=O)c3cc4ccccc4[nH]3)CC2)cc1 | 25.2%[46.1 µM] | -26.3% | 53.8* | 0.1% | 80.5* | -27.9%
CN(C(=S)NC(=O)C1(C)CC1(Cl)Cl)c1ccccc1 (stereo not given) | 4.2% | -14.4% | -0.6 | 9.5% | -13.0 | -11.6%
O=C(O)CN1C(=O)/C(=C\c2cccc(OCc3ccc(Cl)cc3Cl)c2)SC1=S | 25.4%[46.1 µM] | -0.3% | 22.4* | -12.2%[46.1 µM] | 67.6* | i
COc1ccc(SC[C@H](C)CN2CC[C@H](C)CCC2=O)cc1 | nt | -5.5% | nt | nt | nt | -5.0%
Cc1cccc2nc3c(nc12)CCCC3 | nt | -5.8% | -1.9 | nt | -15.4 | 2.8%
Cn1ccnc1SCC(=O)Nc1ccc2c(c1)OC(F)(F)O2 | nt | nt | 14.8* | nt | 22.2 | nt
N#Cc1nc(COc2ccccc2Cl)oc1NCc1cccnc1 | 1.6% | nt | 13.5 | 0.0% | 38.1* | nt
CN(C)CC(C)(C)CNC(=O)c1cnn(-c2nccc(-c3ccc4c(c3)OCO4)n2)c1-c1ccco1 | nt | 4.0% | nt | nt | nt | -8.3%
